From PubChem BioAssay AID1508642 (National Center for Advancing Translational Sciences (NCATS), 2021)
In all, about 43,000 compounds went through this assay and about 200 (0.47%) were called active. Where a call stands in place of a potency, no number is given. Another 12% or so got no clear call; they are omitted. The call rests on the fitted dose curve; in most records, active means well fitted cell-killing curve with a large enough effect; inconclusive means small, poorly fitted or top-dose-only effect, or effect the other way; inactive means flat fitted curve, though single readings scatter. The sample as a whole holds a higher share of actives than the screen did.

Experiment: Cell viability qHTS assay in S16 Pmp22-F2sN cells; further: nearly all actives have a fitted effect of over 65% in size
Settings: S16 Pmp22-F2sN Schwann cells viability, CellTiter-Glo, 24 h; series mostly up to 57.5 µM
Summary of the method: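 S16 Pmp22-F2sN Schwann cells (500-1,000/well) in phenol-red-free DMEM with 10% FBS received 23 nL compound by pin tool for 24 h at 37 °C. Viability was then read as CellTiter-Glo luminescence after 15 min at room temperature.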
Potency means the concentration at half of the fitted maximal effect.

| SMILES | Potency |
| --- | --- |
| COc1ccc(C)cc1NC(=O)C(=O)NCCc1sc(-c2cccc(C)c2)nc1C | inactive |
| Cc1ccc(OCC(=O)Nc2ccc(Cl)c(-c3nc4ccccc4[nH]3)c2)cc1C | inactive |
| CSCCC(NS(=O)(=O)c1ccc2c(c1)oc(=O)n2C)C(=O)NCc1ccccc1 (stereo not drawn) | inactive |
| CCc1nc2cccnc2n1-c1ccc(CC(=O)Nc2c(C)cccc2C)cc1 | inactive |
| COCCNS(=O)(=O)c1cc(-c2nn3c(C)nnc3c3ccccc23)ccc1C | inactive |
| O=C(NCc1ccc(F)cc1)c1ccc(Cn2c(SCc3ccc(F)cc3)nc3cccnc32)cc1 | inactive |
| O=C(NCCc1ccccc1)c1cnc2sc(N3CCCC3)nn2c1=O | inactive |
| CCOc1ccc(C(NC(=O)c2cc(OC)c(OC)c(OC)c2)c2cc(Cl)c3cccnc3c2O)cc1 (stereo not drawn) | 1.78 µM (active) |
| Cc1c(-c2cccc(NC(=O)C(C)(C)C)c2)nc2ncccn12 | inactive |
| Cc1c2cnn(-c3ccccc3)c(=O)c2c(C)n1C(C)C(=O)Nc1ccc(Br)cc1F (stereo not drawn) | inactive |
| CCOCCn1ccc2c(OCC(=O)NCc3ccc(C)cc3)cccc2c1=O | inactive |
| CCOc1ccc(C(=O)c2cn(Cc3ccccc3OC)c3ccc(F)cc3c2=O)cc1 | inactive |
| Cc1ccc2c(=O)c(C(=O)c3ccc(Cl)cc3)cn(CC(=O)NC3CCCCC3)c2n1 | inactive |
| O=C(NC1CC(=O)N(c2ccc(F)cc2)C1)C1CCCCC1 (stereo not drawn) | inactive |
| Cc1ccc2[nH]c3c(=O)n(CC(=O)NC(C)C)ncc3c2c1 | inactive |
| Cn1ccc2cc(S(=O)(=O)N3CCCC(C(=O)NCc4ccccc4F)C3)ccc21 (stereo not drawn) | inactive |
| Cc1cccc(-n2ncc(C(=O)N3CCC(C)CC3)c2C2CCN(C(=O)OC(C)(C)C)CC2)c1 | inactive |
| CCc1ccccc1NC(=O)Cc1ccc(NC(=O)N2CCCCc3ccccc32)cc1 | inactive |
| CCN(CC)S(=O)(=O)c1ccc2c(c1)N(CC(=O)NCc1ccccc1)C(=O)CS2 | inactive |
| CCCCCn1c(CCNC(=O)c2ccc(F)cc2)nc2ccccc21 | inactive |
| COc1cccc(N2CCN(S(=O)(=O)c3cc(Br)cc4c3N(C(=O)C3CC3)CC4)CC2)c1 | inactive |

| SMILES | Potency |
| --- | --- |
| Cc1cc(C)cc(-n2ccnc2SCC(=O)Nc2nc3ccccc3s2)c1 | inactive |
| COc1ccc(CCNC(=O)CCCn2c(=O)c3ccccc3n(Cc3ccc(F)cc3Cl)c2=O)cc1OC | inactive |
| Cc1ccc(Cn2c(=O)n(Cc3nc(-c4ccccc4)no3)c(=O)c3cc4c(cc32)OCO4)cc1 | inactive |
| Cc1ccc(-c2nnc(Nc3ccc(OCC(N)=O)cc3)c3ccccc23)cc1S(=O)(=O)NCC1CCCO1 (stereo not drawn) | inactive |
| Cc1cccc2c1-c1sc(C(=O)Nc3ccc(F)cc3F)cc1CO2 | inactive |
| Cc1cc(C)c2oc(C(=O)Nc3ccc(S(=O)(=O)N4CCCCCC4)cc3)cc(=O)c2c1 | inactive |
| COc1cc(C(=O)N2CCN(C(=O)COc3cccc(C)c3)CC2)cc(OC)c1OC | inactive |
| CC1CCN(C(=O)Cn2c(=O)n(-c3ccc(Cl)cc3)c(=O)c3c4c(sc32)CCC4)CC1 | inactive |
| CCC(CC)C(=O)N1CCc2cc(OC)c(OC)cc2C1COc1ccc(F)cc1 (stereo not drawn) | inactive |
| Cc1ccc(-c2cc(-c3coc4ccccc4c3=O)c3c(n2)-c2cc(Cl)ccc2OC3)cc1 | inactive |
| CCOc1cccc2c1N[C@@H](c1ccc(C(=O)O)cc1)[C@H]1CC=C[C@@H]21 | inactive |
| CCN(CCCNC(=O)c1cc2cc3cc(OC)ccc3nc2s1)c1ccccc1 | inactive |
| CCCSc1ncc(Cl)c(C(=O)Nc2sc3c(c2C(=O)NCCOC)CCCC3)n1 | inactive |
| COc1ccc(C2=CC(c3ccccc3Cl)n3nc(-c4ccc(Cl)cc4)nc3N2)cc1 (stereo not drawn) | inactive |
| Cc1ccc2c(c1)N(C(=O)CCC(=O)NCc1ccccc1F)CC(C)O2 (stereo not drawn) | inactive |
| CC(C)CC(NS(=O)(=O)c1ccc2c(c1)oc(=O)n2C)C(=O)NCc1ccccc1Cl (stereo not drawn) | inactive |
| CCc1cccc(NC(=O)CCNS(=O)(=O)c2cccc3nonc23)c1 | inactive |
| COc1ccccc1CNC(=O)NCc1noc2ccc(C)cc12 | inactive |
| COc1cc(C(=O)N(Cc2ccc(C(C)C)cc2)C2CCS(=O)(=O)C2)cc(OC)c1OC (stereo not drawn) | inactive |
| CCN(CC)CCNC(=O)Cn1ncc2c3ccccc3n(Cc3ccccc3C)c2c1=O | inactive |
| Cc1ccc(C(=O)Nc2c(C(=O)NC(C)(C)C)oc3ccccc23)cc1 | inactive |

| SMILES | Potency |
| --- | --- |
| CCS(=O)(=O)N1CCc2cc(C(=O)N3CCN(c4ccccc4OC)CC3)ccc21 | inactive |
| CCOc1ccccc1NC(=O)Cn1c2ncccc2c(=O)n1-c1ccc(C)c(C)c1 | inactive |
| Cc1cc(C)c(NC(=O)c2cc3sc(Cl)cc3n2C)c(C)c1 | inactive |
| Cc1cc2nc(-c3ccc(NC(=O)c4cc5ccccc5o4)cc3)oc2cc1C | inactive |
| Cc1onc(-c2ccc(F)cc2F)c1C(=O)Nc1cccc(C(F)(F)F)c1 | inactive |
| Cc1ccc(O)c(NC(=O)CCS(=O)(=O)c2nc(-c3ccc4c(c3)OCO4)cc(C(F)(F)F)n2)c1 | inactive |
| O=C(Nc1nnc(C2CC(=O)N(c3ccc(Cl)cc3)C2)s1)c1ccco1 (stereo not drawn) | inactive |
| CCOc1ccc(N(CC)C(=O)C2CCN(S(=O)(=O)c3cccc4nonc34)CC2)cc1 | inactive |
| CC(NC(=O)CCc1cn(Cc2ccccc2Cl)c2ccccc12)c1ccccc1 (stereo not drawn) | inactive |
| O=C(CSc1n[nH]c(-c2ccccc2)n1)N1CCCCC1 | inactive |
| CCOc1ccc(OCC)c(NC(=O)CN(c2ccc(C)cc2)S(=O)(=O)c2c(C)n[nH]c2C)c1 | inactive |
| COCCNC(=O)CSc1c(C)cnc2c1c(=O)n(C)c(=O)n2C | inactive |
| CCCN(CCC)CCNC(=O)c1ccc2c(c1)NC(=O)C(CS(=O)(=O)Cc1cccc(Br)c1)N2 (stereo not drawn) | inactive |
| O=C(/C=C/c1cn(CC(O)CN2CCc3ccccc32)c2ccccc12)c1ccc(Br)cc1 (stereo not drawn) | inactive |
| COc1ccc(C(F)(F)F)cc1NC(=O)c1sc2nc(-c3cccs3)ccc2c1N | inactive |
| COc1cccc(CNC(=O)Cn2c(=O)c3cccn3c3ccc(F)cc32)c1OC | inactive |
| COc1ccc(S(=O)(=O)c2c(Nc3ccc(C)cc3)sc(C(=O)c3ccc(C)cc3)c2N)cc1 | inactive |
| CCN1CCN(c2ncc3c(n2)CC(c2ccccc2O)CC3=O)CC1 (stereo not drawn) | inactive |
| O=C(COc1ccccc1)OCc1cc(=O)n2nc(-c3cccs3)sc2n1 | inactive |
| CC(C)Cn1c(-c2ccc(S(=O)(=O)N3CCOCC3)cc2)csc1=Nc1cc(Cl)ccc1Cl | inactive |
| COc1ccc(C2c3c(oc4ccccc4c3=O)C(=O)N2Cc2ccc3c(c2)OCO3)cc1 (stereo not drawn) | inactive |
